Data on 8 compounds can be found in PubChem BioAssay (NCI).

Compounds without any hit were thinned out: in the full panel of roughly 79,000, 15% have a hit. Unmarked numbers belong to inactive results. Active and inactive are the calls of the source. Rule as the data show it: active = growth inhibition above about 70%; inactive = the rest.

The nature of the assay: NCI Yeast Anticancer Drug Screen. Data for the rad18 strain (AID 177). As to conditions: S. cerevisiae rad18 mutant growth inhibition, hits give high values. Here is the method: Growth inhibition of yeast strains with defined genetic alterations is measured as a screen for potential anti-cancer activity. Selected strains with alterations in DNA damage repair or cell cycle control were exposed to compounds and growth inhibition was measured relative to vehicle treated controls. The strain used in this assay is rad18

Regarding `CCCCCCCCCCC1CCC(=O)O1` (stereo not given), the growth inhibition by setting is: (at 1.2 µM) -1%; (at 3.7 µM) 1%; (at 11.0 µM) -1%; (at 33.0 µM) 7%; (at 100.0 µM) 97% (active).

Regarding `NCCNc1ccc(NCCN)c2c1C(=O)c1c(O)ccc(O)c1C2=O`, the growth inhibition was 4% (at 1.2 µM); 18% (at 3.7 µM); 8% (at 11.0 µM); 85% (active) (at 33.0 µM); 61% (at 100.0 µM).

Regarding `C=C1CC(Cn2cc(Br)c(=O)[nH]c2=O)(c2ccc(-c3ccccc3)cc2)OC1=O` (stereo not given), the growth inhibition runs as follows: (at 1.2 µM) 4%; (at 3.7 µM) 10%; (at 11.0 µM) 10%; (at 33.0 µM) 43%; (at 100.0 µM) 95% (active).

For the compound `Nc1ncncc1C(C1=C(O)COC1=O)C1=C(O)COC1=O`, the growth inhibition was 1% (at 1.2 µM); 0% (at 3.7 µM); -1% (at 11.0 µM); -3% (at 33.0 µM); -4% (at 100.0 µM).

With `Cc1ccc(CSC(N)=Nc2ccccc2)cc1C`, the growth inhibition is 6% (at 1.2 µM); -7% (at 3.7 µM); 2% (at 11.0 µM); 0% (at 33.0 µM); 31% (at 100.0 µM).

In the case of `CC1(C)C(=O)OC(n2cc(F)c(=O)[nH]c2=O)C1=O` (stereo not given), the growth inhibition by setting is: (at 1.2 µM) 4%; (at 3.7 µM) 8%; (at 11.0 µM) 8%; (at 33.0 µM) 21%; (at 100.0 µM) 28%.

Regarding `S=C(S)NN1CCOCC1`, the growth inhibition (at 1.2 µM) was 87% (active); the growth inhibition (at 3.7 µM) was 67%; the growth inhibition (at 11.0 µM) is 67%; the growth inhibition (at 33.0 µM) is 50%; the growth inhibition (at 100.0 µM) is 72% (active).

Consider `CCCCCCCCCC/C=C\C(=O)O`, for which the growth inhibition reads like this: (at 1.2 µM) 0%; (at 3.7 µM) 1%; (at 11.0 µM) -5%; (at 33.0 µM) 19%; (at 100.0 µM) 97% (active).
